About 1,900 (0.58%) of roughly 330,000 compounds were called active. Inconclusive results (about 4%) are left out. No stated cut-off is given here; in the data, inconclusive means inhibition above about 70% without an active follow-up result; inactive means below that. Not all results are given here. Entries with a potency or affinity are not part of this list.

The test is described as follows: M. tuberculosis growth inhibition, HTS (AID 449762).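 Further: bacterial growth assessed after seven days of incubation.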 Conditions: M. tuberculosis H37Rv growth inhibition, 7H9 media; at 25 µM; stronger effect = higher value.
For `O=C(N/N=C/c1ccccc1OC(=O)N1CCOCC1)c1cccs1`, the inhibition was 25.5% (inactive).

Turning to `COc1ccc(NS(=O)(=O)c2cccc(C(=O)Nc3cccc(C(=O)O)c3)c2)cc1`, the inhibition was -7.77% (inactive).

On to `COc1cc(/C=N/NC(=O)COc2ccccc2C)ccc1OC(=O)c1cccs1`, for which the inhibition is -7.68% (inactive).

Consider `CCOc1cc(/C=N/NC(=O)COc2ccc(C)cc2)ccc1OC(=O)c1cccs1`, for which the inhibition is 8.62% (inactive).

For `COC(=O)c1cc(S(=O)(=O)Nc2nn(C)c3ccccc23)oc1C`, the inhibition was 1.72% (inactive).

As to `COCCN(C(=O)COC(=O)CSc1ccc2ccccc2c1)c1c(N)n(Cc2ccccc2)c(=O)[nH]c1=O`, the inhibition is 0.46% (inactive).

As for `C=CCNC(=O)c1onc(CSc2ccncc2)c1C(=O)NCC=C`, the inhibition is -11.3% (inactive).

For `Cc1ccc(S(=O)(=O)n2nc(C)c(S(=O)(=O)N3CCOCC3)c2C)cc1`, the inhibition was -4.96% (inactive).

As for `Cc1ccc(-c2cc(C(F)(F)F)n3ncc(C(=O)N4CCCCC4c4cccnc4)c3n2)cc1` (stereo unspecified), the inhibition was -0.42% (inactive).

On to `O=C(c1cnn2c(C(F)(F)F)cc(-c3ccccc3)nc12)N1CCCCC1c1cccnc1` (stereo unspecified), for which the inhibition is 61.7% (inactive).

As for `CC(C)N(C(=O)[C@H]1CC(CC(=O)NCC23CC4CC(CC(C4)C2)C3)C(=O)N2CCc3c([nH]c4ccccc34)[C@]12C)C(C)C` (stereo partly specified), the inhibition is 69.1% (inactive).

Consider `C[C@]12c3[nH]c4ccccc4c3CCN1C(=O)C(CC(=O)NCC13CC4CC(CC(C4)C1)C3)C[C@@H]2C(=O)N1CCCCC1` (stereo partly specified), for which the inhibition was 21.5% (inactive).

On to `COc1cc([N+](=O)[O-])ccc1NC(=O)NCc1ccco1`, for which the inhibition was -4.54% (inactive).

Regarding `COc1ccccc1CNC(=O)c1c(-c2ccccc2)nn(-c2ccccc2)c1C`, the inhibition is 6.07% (inactive).

On to `CC(=O)c1c(N2CCN(Cc3ccccc3)CC2)[nH]c(-c2ccccc2)nc1=S`, for which the inhibition is -2.96% (inactive).

For `CC(=O)c1c(N2CCOCC2)[nH]c(-c2ccccc2)nc1=S`, the inhibition was 43.5% (inactive).

With `CC(C)[C@H](NC(=O)[C@@H]1Cc2ccccc2CN1C(=O)OC(C)(C)C)C(=O)NCc1ccco1`, the inhibition is 2.19% (inactive).

With `COc1ccc([N+](=O)[O-])cc1NS(=O)(=O)c1cccc(C(=O)OC2CCOC2=O)c1` (stereo unspecified), the inhibition was -6.35% (inactive).

`O=C(NCCc1csc(-c2cccnc2)n1)c1ccccc1`: the inhibition is -11.6% (inactive).

On to `O=C1CN(C(=O)OCc2ccccc2)c2ccccc2N1`, for which the inhibition is -1.7% (inactive).

As for `CN(c1ccccc1)S(=O)(=O)c1ccc(Cl)c(C(=O)NCc2ccccc2CN2CCCC2)c1`, the inhibition is -5.7% (inactive).

With `O=C(NCc1ccccc1CN1CCCC1)c1cccc(S(=O)(=O)N2CCCC2)c1`, the inhibition is -11.2% (inactive).

As to `CC1CCCCC1NC(=O)c1cc(=O)[nH]c2ccccc12` (stereo unspecified), the inhibition was -4.11% (inactive).

For the compound `CC1CCCCC1NC(=O)c1ccc2c(c1)OCCO2` (stereo unspecified), the inhibition was 8.58% (inactive).

Consider `Cc1ccc(C(OC(=O)c2ccco2)C(=O)NCc2cccs2)cc1` (stereo unspecified), for which the inhibition was 3.55% (inactive).

Turning to `O=C(O)c1cccc(NC(=S)NC(=O)c2ccc(-c3ccc(Cl)cc3)o2)c1`, the inhibition was 1.13% (inactive).

Consider `Cc1cc2ncn(C(=O)c3ccc4c(c3)OCO4)c2cc1C`, for which the inhibition is 6.27% (inactive).

Regarding `Cc1cccc(C(=O)Nc2ccc(S(=O)(=O)N3CCOCC3)cc2)c1[N+](=O)[O-]`, the inhibition was 6.13% (inactive).

With `COc1ccccc1-c1nnc(Nc2nc3c(OC)cccc3s2)o1`, the inhibition is 6.89% (inactive).

For the compound `COc1cccc2sc(Nc3nnc(-c4ccccc4Cl)o3)nc12`, the inhibition was 46.2% (inactive).

`COc1cccc(CN2CCN(Cc3cc4ccccc4o3)CC2CCO)c1` (stereo unspecified): the inhibition is -6.38% (inactive).

Regarding `CC(C)OCCCn1c(-c2ccc(Br)cc2)c[nH]c1=S`, the inhibition was 8.53% (inactive).

Regarding `COc1ccc(OC)c(-n2c(-c3cccc(O)c3)n[nH]c2=S)c1`, the inhibition is 2.31% (inactive).

Turning to `CCN(CC)C(=O)c1ccc(Oc2ccc([N+](=O)[O-])cc2Cl)cc1`, the inhibition was 4.15% (inactive).

Turning to `CCN(CC)C(=O)c1cc2cc([N+](=O)[O-])ccc2s1`, the inhibition is 6.23% (inactive).

Consider `O=C(COc1ccc(Br)cc1)N1CCc2ccccc2C1`, for which the inhibition was 1.78% (inactive).

With `CC(C)C(NC(=O)c1c(F)cccc1F)C(=O)N1CCN(c2ccccc2F)CC1` (stereo unspecified), the inhibition is 5.13% (inactive).

On to `O=C(O)c1ccc(N=N/C(=N\Nc2ccc(C(=O)O)cc2)c2ccccc2)cc1`, for which the inhibition was 11.8% (inactive).

`O=C(/C(=N\Nc1ccc(Br)cc1)Sc1nnnn1-c1ccccc1)c1ccccc1`: the inhibition was 2.41% (inactive).

In the case of `O=C(Cc1n[nH]c(=O)c2ccccc12)Nc1cccc(S(=O)(=O)N2CCCCCC2)c1`, the inhibition is 34.4% (inactive).

As for `c1ccc(Cn2nnc3c(N4CCCC4)ncnc32)cc1`, the inhibition was 1.78% (inactive).

Take `c1ccc(Cn2nnc3c(N4CCc5ccccc54)ncnc32)cc1`: the inhibition was -4.04% (inactive).

Regarding `CC(c1ccccc1)n1cnc2ccccc2c1=O` (stereo unspecified), the inhibition was 3.81% (inactive).

Regarding `CCOC(=O)Cn1c(C(C)=O)nc2ccccc21`, the inhibition is -5.86% (inactive).

`CCOc1ccc2nc(SC3CC(=O)N(c4ccc(OC)cc4OC)C3=O)sc2c1` (stereo unspecified): the inhibition was 37.3% (inactive).

In the case of `COc1cccc(COC(=O)Nc2ccccc2F)c1`, the inhibition is 4.89% (inactive).

With `COc1cccc(C(=O)NC2CC3CCCC(C2)N3CC(=O)Nc2ccccc2)c1` (stereo unspecified), the inhibition was 46.8% (inactive).

As to `CN(C)c1ccc(NC(=O)CN2C3CCCC2CC(NC(=O)c2ccccc2)C3)cc1` (stereo unspecified), the inhibition is 49% (inactive).

For `COc1ccc(NC(=O)CN2C(=O)NC3(CCCc4ccccc43)C2=O)c(OC)c1` (stereo unspecified), the inhibition is -0.44% (inactive).

In the case of `COc1ccc(OC)c(NC(=O)CN2C(=O)NC3(CCCc4ccccc43)C2=O)c1` (stereo unspecified), the inhibition was 0.98% (inactive).

On to `COc1ccc(N2CCN(C3CCCN(Cc4ccccc4OCCO)C3)CC2)cc1` (stereo unspecified), for which the inhibition is -8.3% (inactive).

Regarding `CS(=O)(=O)N(CC(=O)N1CCCC1)c1ccccc1F`, the inhibition was -1.03% (inactive).

Regarding `O=C(Nc1ccc2c(c1)CCCN2C(=O)c1cccs1)c1cccc(F)c1`, the inhibition was 25.3% (inactive).

With `CC1=NN(c2ccccc2)C(=O)/C1=C/c1c(C)[nH]n(-c2ccc(C)cc2)c1=O`, the inhibition is 3.09% (inactive).

Turning to `CC1=NN(c2ccccc2)C(=O)/C1=C/c1c(O)n(-c2ccc(F)cc2)[nH]c1=O`, the inhibition was -0.04% (inactive).

As for `Cc1ccc(-c2nc(N)n(S(C)(=O)=O)n2)cc1`, the inhibition is -7.35% (inactive).

Values taken from PubChem BioAssay AID449762 (Southern Research Specialized Biocontainment Screening …, 2010).
